TIM10 inh – inhibits growth of TIM10 yeast strain. S. cerevisiae TIM10 strain growth, BacTiter-Glo luminescence, 24 h. inhibition, % at 10 µM. 1.4% of 330,000 active;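 active = inhibition of 40% or more at the single tested concentration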;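 note: wild-type TIM10 isogenic control strain grown at permissive 25 °C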
tim10-1 inh – tim10-1 yeast growth inhibition; S. cerevisiae tim10-1 ts strain growth, BacTiter-Glo, 24 h; inhibition, % at 20 µM; 2.2% of 330,000 active; AID 463190;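 active = inhibition of at least 40%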;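 note: mutant grown at 25 °C; 0% = DMSO wells with yeast and 100% = wells holding no yeast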
SKKanGAS inh – blocks kanamycin growth of S. pyogenes SKKanGAS strain; BacTiter-Glo, 6 h; inhibition, % at 7.5 µM; 1.3% of 300,000 active; AID 1662;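 active = mean replicate score, as percent of positive control median, at least 50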;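 note: strain carries kanamycin resistance gene driven by streptokinase promoter and grows in 40 µg/ml kanamycin; loss of luminescence reflects streptokinase promoter inhibition or plain growth inhibition; 0% = median of DMSO wells and 100% = positive control at its reference dose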
PfHsp90 set2 – growth inhibition of yeast expressing Plasmodium Hsp90 | S. cerevisiae expressing PfHsp90, BacTiter-Glo ATP, 48 h; yeast lacking PDR1 and PDR3 efflux regulators | inhibition, % at 9.4 µM | 0.32% of 310,000 active;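 active = every replicate shows inhibition above about 80%, whatever the replicate mean, limit read from the data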;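 note: 0% = DMSO neutral controls and 100% = 20 µM radicicol positive controls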
tim23-1 inh – growth inhibitors of tim23-1 mutant yeast | AID 463212 | inhibition, % at 20 µM | 1.3% of 330,000 active | S. cerevisiae tim23-1 growth, BacTiter-Glo luminescence, 24 h;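 active = growth inhibition of the mutant yeast at or above 50%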;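 note: temperature-sensitive mutant grown at 25 °C; plate controls were DMSO-treated mutant yeast for no effect and medium wells lacking yeast for full effect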
NALP3 yeast inh – NALP3 inhibition in yeast; Yeast reconstituted NLRP3/ASC/caspase-1, beta-gal luminescence, 24 h; inhibition, % at 10 µM; 0.39% of 330,000 active; AID 2825;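 active = inhibition of 50% or more; inactive = inhibition below 50%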;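 note: plate controls were induced DMSO wells for no effect and uninduced yeast grown without galactose for full effect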
* = called active by the depositor; . = no result shown. Hits are enriched below; roughly 4.5% of the tested compounds scored in any of these assays.

SMILES	TIM10 inh	tim10-1 inh	SKKanGAS inh	PfHsp90 set2	tim23-1 inh	NALP3 yeast inh
CCCn1c(NC(=O)c2ccc(C)cc2)nc2ccccc21	-13.8	-25.3	43.7	1.8	-1.5	32.7
Cc1ccccc1CC(=O)Nc1cccc(S(=O)(=O)N2CCCC2)c1	7.1	10.7	.	4.5	15.9	12.1
CCOC(=O)c1ccccc1NC(=O)COC(=O)c1ccc(OCC(=O)N2CCOCC2)c(OCC)c1	.	.	.	3.7	.	.
O=C(Nc1cccc([N+](=O)[O-])c1)ONC1=NCCCCC1	-4.5	14.5	-7.6	14.4	2.0	-0.3
COc1ccc(N2CC(C(=O)Nc3nnc(SCC(=O)NCc4ccco4)s3)CC2=O)cc1 (stereo not given)	7.2	1.0	7.5	-8.9	-4.5	19.3
CCc1ccc(S(=O)(=O)Nc2ccc(-c3nc4cccnc4s3)cc2)s1	1.1	11.9	19.4	-5.8	18.4	13.5
O=C(c1ccc(F)cc1)c1cc2ccc(O)cc2oc1=O	24.8	29.9	65.4*	15.7	28.5	9.5
O=C1c2ccccc2C(=O)c2[nH]cnc21	.	.	12.4	-9.0	.	.
O=C(Nc1nnc(SCCC2OCCO2)s1)C1CC(=O)N(c2ccc(F)cc2)C1 (stereo not given)	8.3	11.9	53.9*	-4.0	22.0	14.7
Cc1oc(-c2ccccc2)nc1Cn1cccc1C1=NC(c2ccccc2)CO1 (stereo not given)	17.2	30.5	69.0*	-6.8	18.9	1.2
COc1ccc(NC(=O)c2ccc(NC(=O)c3cccs3)cc2)cc1	-23.6	-9.2	-7.3	5.7	-20.8	4.5
N#CCSc1nc2c(cc1C#N)CCCCCC2	-22.6	28.5	.	-3.7	27.9	25.9
Cn1nc(-c2ccccc2)c(CSc2ccccc2)c1Cl	3.6	7.0	62.3*	-8.7	-3.8	18.4
CC(=O)NCCC(=O)Nc1nc2ccc(Oc3ccccc3)cc2s1	17.8	4.2	2.8	-16.9	26.9	5.1
O=[N+]([O-])c1cc(Cl)c(O)c2ncccc12	-6.7	-16.4	51.0*	98.4*	-13.3	22.4
C=CCn1c(NCc2ccccc2)nc2ccccc21	-7.1	7.3	-2.9	.	-3.9	6.5
Cc1ccc(C(=O)OC2OC(=O)C(Cl)=C2N2CCOCC2)cc1 (stereo not given)	13.0	34.5	74.8*	7.4	26.2	17.8
CCCCC(=O)NC(c1ccc(Cl)cc1Cl)c1ccc2cccnc2c1O (stereo not given)	-65.0	1.7	92.3*	-78.3	-3.9	16.0
O=c1cc(N=Nc2ccc(Cl)cc2)[nH]c(=O)[nH]1	.	.	97.5*	29.9	.	.
CC(NC(=O)C(NS(=O)(=O)c1cccc2nsnc12)C(C)C)c1ccccc1 (stereo not given)	9.7	15.1	3.7	9.2	6.7	25.8
O=C(NCCOc1ccccc1)C1CCC(=O)N(CCCN2CCCC2=O)C1 (stereo not given)	-0.5	-0.2	1.3	-4.4	12.3	3.5
CC(C)(C)C(=O)NCC12C=CC(O1)C1C(=O)N(c3ccccc3)C(=O)C12 (stereo not given)	7.3	9.7	-2.1	103.6*	-3.0	-2.1
Cc1nc(-c2ccccc2)nc2n[nH]c(N)c12	12.3	19.7	-0.3	7.4	6.8	13.4
O=C(Cn1nnnc1CN1CCOCC1)N1CCC(c2cccc(Cl)c2)C1 (stereo not given)	1.5	-5.1	-2.7	0.6	5.0	23.3
O=C(c1nc2ccc(Cl)cn2c1CN1CCC(CO)CC1)N1CCc2ccccc2C1	10.6	1.7	52.2*	-5.7	1.9	8.3
SMILES	TIM10 inh	tim10-1 inh	SKKanGAS inh	PfHsp90 set2	tim23-1 inh	NALP3 yeast inh
CNC(=O)/C(C#N)=C\c1cc(C)n(-c2ccc(N3CCOCC3)cc2)c1C	-6.6	-5.9	61.9*	26.7	-13.5	12.1
O=C(N/N=C/c1c[nH]c2ccccc12)c1cc(-c2ccc3ccccc3c2)n[nH]1	24.6	-18.6	95.0*	-2.6	18.3	-4.7
Cc1cccc(C)c1Nc1c(-c2ccccn2)nc2ccccn12	16.7	22.8	96.6*	-0.1	22.4	22.0
NC(=O)c1ncn([C@@H]2O[C@H](CNCc3cc(Br)ccc3OCc3ccccc3)[C@@H](O)[C@H]2O)n1	.	.	.	2.2	.	.
Clc1ccc(C2C3=C(Nc4ncnn42)c2ccccc2CC3)cc1 (stereo not given)	16.1	26.2	70.2*	.	16.6	25.9
CN(C)Cc1ccc(CNC(=O)COc2ccc3ccccc3c2)cc1	8.0	-10.9	-1.6	-20.2	-0.3	-5.7
COc1cc(C=NO)nc(-c2ccccn2)c1	.	.	.	97.8*	.	.
Cc1ccc2nc(-c3cccc(N)c3)oc2c1	5.6	-7.6	10.6	-30.3	6.4	11.0
c1ccc(-c2noc(CN3CCN(c4ccccc4)CC3)n2)cc1	0.1	5.0	-8.0	7.5	22.8	1.8
COc1cccc(CNC(=S)Nc2cc(C)cc(C)c2)c1	-9.6	30.2	-8.8	-10.1	5.2	-18.1
COc1cc(/C=C2/SC(=S)N(Cc3ccccc3)C2=O)cc(Cl)c1O	.	.	73.2*	20.5	.	.
CC(C(=O)NC1CCCC1)N1CCN(S(=O)(=O)c2ccc(C(C)(C)C)cc2)CC1 (stereo not given)	14.8	9.6	.	-4.9	20.3	10.9
O=C(CN1Cc2ccccc2C1=O)Nc1ccc2c(c1)OCCO2	-1.0	5.4	-0.9	9.6	19.6	18.9
C=CCn1c(N)c(C(=O)Nc2ccc(C)c(C)c2)c2nc3ccccc3nc21	15.2	16.3	15.9	-0.6	-30.2	-7.3
COc1ccc(/C=C2\SC(=N)N(c3nccs3)C2=O)cc1OC	11.2	21.7	89.0*	-33.6	30.6	6.0
Cc1ccsc1C(=O)NNC(=O)COc1ccccc1Cl	2.8	18.4	1.0	.	14.1	15.2
COc1ccc(OC)c(S(=O)(=O)N2CCC(NC(=O)c3ccccc3)CC2)c1	-10.5	12.5	3.2	-9.8	2.5	13.0
O=C(N/N=C/c1c[nH]c2ccccc12)c1cc(-c2ccc(-c3ccccc3)cc2)n[nH]1	4.5	0.9	92.3*	17.8	15.0	15.2
CCOc1ccc(C(=O)NC(=S)Nc2cccc(NC(=O)c3ccco3)c2)cc1[N+](=O)[O-]	-7.8	0.2	65.3*	-42.1	0.4	9.7
O=C(CCS(=O)(=O)c1ccccc1)Nc1nc2cc3c(cc2s1)OCCO3	9.7	26.3	60.6*	1.6	23.7	23.0
Cc1c(CCC(=O)O)c(=O)oc2c(C)c3occ(-c4ccc(Cl)cc4)c3cc12	4.2	22.2	58.2*	-44.8	15.1	6.1

Screening data as filed in PubChem BioAssay.
